Screens deposited in PubChem BioAssay by National Center for Advancing Translational Sciences (NCATS).
DT40 TDP1 no CPT: qHTS for Inhibitors of human tyrosyl-DNA phosphodiesterase 1 (TDP1): qHTS in cells in absence of CPT; DT40 Tdp1-/- hTDP1 cells, no CPT, ATP luminescence, 48 h; Potency, µM (top dose mostly 46.2 µM), usual class: inhibitors; AID 686978, 2013; 420,000 tested, 15% active; also: nearly all actives have a fitted effect of over 55% in size
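Stably hTDP1-transfected Tdp1-null chicken DT40 cells were treated with library compounds minus camptothecin and grown for at least 48 hr at 37 °C, after which cellular ATP was quantified by luminescence.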
Gal4-VP16 FLuc: VP16 counterscreen qHTS for inhibitors of ROR gamma transcriptional activity; Drosophila S2 Gal4-VP16 UAS-luciferase, luminescence, 20 h; Potency, µM (series often up to 53.6 µM), usual class: inhibitors; 310,000 tested, 3.5% active;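 also: Gal4-VP16 expression switched on by copper sulfate through the metallothionein promoter; nearly all actives have a fitted effect of over 50% in size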
TDP1 block: qHTS Assay for Inhibitors of Tyrosyl-DNA Phosphodiesterase (TDP1); Potency, µM (series often up to 130 µM), usual class: inhibitors; recombinant TDP1, AlphaScreen DNA substrate cleavage; 350,000 tested, 0.28% active; also: nearly all actives have a fitted effect of over 40% in size
Target sequence (Q9NUW8 whole entry, looked up): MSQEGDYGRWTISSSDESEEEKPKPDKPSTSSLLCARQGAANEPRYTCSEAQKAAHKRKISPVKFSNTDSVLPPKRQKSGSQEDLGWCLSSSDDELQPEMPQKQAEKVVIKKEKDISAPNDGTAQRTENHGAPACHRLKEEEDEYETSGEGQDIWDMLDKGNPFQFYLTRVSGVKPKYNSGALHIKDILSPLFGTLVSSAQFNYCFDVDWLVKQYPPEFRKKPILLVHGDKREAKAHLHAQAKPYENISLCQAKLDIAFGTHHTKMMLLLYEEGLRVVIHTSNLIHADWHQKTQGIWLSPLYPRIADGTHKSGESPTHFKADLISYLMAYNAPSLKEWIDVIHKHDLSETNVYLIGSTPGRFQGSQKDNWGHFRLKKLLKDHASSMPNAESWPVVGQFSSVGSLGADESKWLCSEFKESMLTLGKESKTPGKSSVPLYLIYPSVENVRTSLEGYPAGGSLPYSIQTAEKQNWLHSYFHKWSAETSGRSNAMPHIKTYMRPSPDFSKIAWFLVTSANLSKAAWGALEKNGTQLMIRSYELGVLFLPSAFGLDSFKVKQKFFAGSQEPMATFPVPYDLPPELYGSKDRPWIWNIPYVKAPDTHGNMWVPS
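AlphaScreen read-out: signal falls as enzyme removes the 3' tyrosine-FITC from a 5'-biotinylated DNA oligo (15 nM, 5 min, RT). Enzyme was E. coli-made recombinant Tdp1 at 1 nM, exposed to compound for 15 min beforehand; beads 10 ug/ml, 10 min.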
TDP1 cell CPT: qHTS for Inhibitors of human tyrosyl-DNA phosphodiesterase 1 (TDP1): qHTS in cells in presence of CPT; chicken DT40 Tdp1-/-;hTDP1 cells + 20 nM CPT, ATP luminescence, 48 h; Potency, µM (highest dose often 46.2 µM), most hits filed as inhibitors; 420,000 tested, 12% active; AID 686979, 2013; also: nearly all actives have a fitted effect of over 55% in size
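Cell growth measured by CellTiter-Glo luminescence after a minimum 48 h, 37 C compound exposure with 20 nM CPT in Tdp1-knockout DT40 cells stably expressing hTDP1, seeded 400/well; qHTS titration format.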
RORg inh: qHTS for inhibitors of ROR gamma transcriptional activity | Nuclear receptor ROR-gamma (Mus musculus), P51450 | Drosophila S2 Gal4-RORgamma UAS-luciferase reporter, 20 h | Potency, µM (titrated, usually from 53.6 µM), usual class: inhibitors | 310,000 tested, 5.4% active | AID 2551, 2010; also: nearly all actives have a fitted effect of over 60% in size
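ROR gamma transcriptional activity was tracked as Gal4-UAS luciferase output in stably transfected Drosophila Schneider cells, with compound added 1 hr before 700 uM copper sulfate induction and a 20 hr ambient-temperature incubation.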
Numbers stand for hits; i = inactive; ? = inconclusive; nt = no result given; [ ] = dose if it differs, or a comment. Shown are actives, neighbours in structure and some others; about 19% of the full set was active somewhere. Calls follow the shape of the dose curve; as a rule, active = well fitted curve in the direction sought with a large enough effect; inconclusive = small, poorly fitted or top-dose-only effect, or another doubt; inactive = no such curve, though single readings can be large; an effect the other way counts as inactive or inconclusive.

SMILES	DT40 TDP1 no CPT	Gal4-VP16 FLuc	TDP1 block	TDP1 cell CPT	RORg inh
N#Cc1c(/N=C/C2C(=O)NC(=S)NC2=O)sc2c1CCCC2	i	i	nt	i	i
COc1ccc(CN2CCCC(C(=O)c3ccccc3SC)C2)cc1O (centres undefined)	?	i	i	?	i
COc1ccc(N2CCN(CCc3ccncc3)CC2)cc1	i	i	i	i	i
NCCCP(=O)(O)CC1CCCCC1	i	i	i	i	i
C[C@H]1[C@H](OC(=O)CCC(=O)NCc2ccc(C(=O)O)cc2)O[C@@H]2O[C@@]3(C)CC[C@H]4[C@H](C)CC[C@@H]1C24OO3	0.026µM	i	nt	0.26µM	i
O=[N+]([O-])c1ccccc1CNCCc1c[nH]c2ccccc12	i	i	nt	i	i
CC(=O)Nc1cccc([As](=O)(c2cccc(NC(C)=O)c2)c2cccc(NC(C)=O)c2)c1	i	i	i	i	i
C[C@]12CCC3C(CC[C@H]4C[C@H](N)CC[C@]34C)C1CC[C@H]2O (some centres undefined)	?	i	nt	?	i
CSc1nnc([C@@H](N)Cc2ccccc2)o1	i	i	i	i	i
COc1cc(C2c3cc4c(cc3C(OC(C)=O)[C@H]3COC(=O)C23)OCO4)cc(OC)c1OC (some centres undefined)	0.033µM	i	i	1µM	i
Cc1ccccc1-n1c(/C=C/c2ccccn2)nc2ccccc2c1=O	23µM	i	i	18µM	i
CCOc1cccc(C2NCc3ccccc3-n3cccc32)c1O (centres undefined)	?	i	i	?	i
Cc1ccccc1-n1c(O)c(/C=N/c2nccs2)c(=O)[nH]c1=O	?	i	i	i	i
C=C(COC(=O)CCC(=O)O)CC1CC(O)[C@]2(C)OC3CC4OC5C[C@]6(C)O[C@]7(C)CCC8OC9C[C@]%10(C)OC%11C(C)=CC(=O)OC%11CC%10OC9C[C@@H](C)C8OC7CC6O[C@]5(C)C/C=C\C4OC3CC2O1 (some centres undefined)	?	i	i	13µM	i
Cc1cc(/C=C2\C(=O)NC(=O)N(c3ccccc3F)C2=O)c(C)n1-c1cc(C(=O)O)cc(C(=O)O)c1	i	i	nt	i	i
CCN(CC)CCN1Cc2ccccc2C1=N	i	i	i	i	i
Cn1nc(-c2ccc(OCC(=O)N3CCN(Cc4ccccc4)CC3)cc2)c2ccccc2c1=O	6.5µM	?	i	13µM	i
COc1ccc(-c2cc3nc(C)c(CCC(=O)N4CCN(c5cc(C)ccc5C)CC4)c(C)n3n2)c(OC)c1	9.2µM	nt	i	8.2µM	nt
O=C1C2CCN(CC2)[C@@H]1Cc1ccc2ccccc2c1O	?	i	i	?	i
O=C1NC(=O)N(c2ccccc2)C(=O)/C1=C\c1ccc([N+](=O)[O-])s1	8.2µM	i	i	21µM	i
Cc1n[nH]c(C)c1CCCCOc1ccc([N+](=O)[O-])cc1	?	?	nt	15µM	i
CC(C)c1ccc(Oc2cccc3c2S(=O)(=O)N(C2CCCC2)CC(COCc2ccccc2)O3)cc1 (centres undefined)	9.2µM	nt	nt	10µM	nt
CCc1nnc(NC(=O)CSc2ccc(-c3ccco3)nn2)s1	i	?	22µM	i	?
Cc1ncc2n1-c1ccc(Cl)cc1C(c1ccccc1F)=NC2	?	i	i	?	i
O=C1/C(=C/c2ccccc2)C[C@@]2(O)[C@H]3Cc4ccc(O)c5c4[C@@]2(CCN3CC2CC2)C1O5 (some centres undefined)	2.6µM	nt	i	3.3µM	nt
SMILES	DT40 TDP1 no CPT	Gal4-VP16 FLuc	TDP1 block	TDP1 cell CPT	RORg inh
COC(=O)C1=C(c2ccc(-c3ccccc3)c(F)c2)C[C@@H]2CC[C@H]1N2C(=O)NCCO	21µM	nt	i	?	nt
C[C@@H]1CNC(=O)c2c(C(=O)Nc3ccc(CNC(=O)OC(C)(C)C)cc3)ncn21	9.2µM	nt	nt	23.1µM	nt
O=C1c2cccc3cc([N+](=O)[O-])cc(c23)C(=O)N1c1ccccc1O	16µM	i	i	21µM	i
C1=C(c2c[nH]c3ccccc23)CCNC1	nt	i	i	nt	i
CSc1ccccc1C(=O)C1CCCN(Cc2cccc(C)n2)C1 (centres undefined)	?	20µM	i	?	4.5µM
Cc1ccc(N2C(=O)NC(=O)/C(=C/c3cnn(-c4ccc(C)cc4)c3)C2=O)cc1	18.4µM	i	i	16.4µM	i
Cc1cc(-c2nnn(CCCOC(C)(C)C)c2C)ccc1-c1cn(CCCOC(C)(C)C)nn1	6.5µM	nt	nt	8.2µM	nt
ClCC1CO1 (centres undefined)	i	i	i	i	i
C=CCN1CC[C@@]23c4c5ccc(O)c4O[C@H]2/C(=N\N=C2/CC[C@@]4(O)[C@H]6Cc7ccc(O)c8c7[C@@]4(CCN6CC=C)[C@@H]2O8)CC[C@]3(O)[C@@H]1C5	30µM	i	i	?	i
CC(=O)Nc1cc([As](=O)(O)O)ccc1O	i	i	i	i	i
N#CCCn1cc(C(=O)Nc2ccc(F)cc2)c(-c2ccccc2)n1	i	i	nt	i	i
Cc1cccc(-n2c(/C=C/c3cccc4ccccc34)nc3ccccc3c2=O)c1	6.5µM	nt	i	9.2µM	nt
CC(=O)O[C@H]1C2[C@@H](OC(=O)Cc3ccccc3)[C@@H](C)C[C@]2(OC(C)=O)C(=O)/C(C)=C/[C@@H]2[C@H](CC[C@@]13CO3)C2(C)C (some centres undefined)	nt	i	i	nt	?
CC(Cc1ccccc1)NC(=O)C(c1ccc(N)cc1)c1ccc(N)cc1 (centres undefined)	?	i	nt	12µM	i
Cc1ccc(NC(=O)CCNC(=O)N2C[C@H]3C[C@@H](C2)c2cccc(=O)n2C3)c(C)c1	i	i	nt	i	i
O=C1NC(=O)C(=Cc2ccccc2Oc2ccc(F)cc2)C(=O)N1	?	i	nt	i	i
Clc1ccc2ccccc2c1	nt	i	i	nt	i
C#C[C@]1(O)C=C[C@H]2[C@@H]3CCC4=CC(=O)CC[C@@H]4[C@H]3CC[C@@]21CC	15µM	nt	nt	15µM	nt
O=C(Cn1cc(C(=O)c2ccccc2)c2ccccc21)Nc1ccc(Br)cc1	23µM	nt	i	?	nt
S=c1[nH]nc(Cn2c(-c3ccccn3)nc3ccccc32)n1-c1ccc2c(c1)OCCO2	i	?	nt	i	?
CN1CCN(c2ccc(N)c(N3CCN(C)CC3)c2)CC1	?	i	i	i	i
CC1=CC(=C2C(=O)NC(=S)NC2=O)C=C(C(F)(F)F)N1CCc1ccccc1	nt	i	i	nt	i
O=c1c2ccccc2nc(/C=C/c2cccc3ccccc23)n1-c1ccc(Cl)cc1	26µM	nt	i	21µM	nt
Cc1ccc2c(c1)CCCN2N=O	i	i	i	?	i
